A short description of assay [1]: viability loss with induced miR-34 in A549 – imaging, A549 dox-inducible miR-34, nuclei and caspase counts, primary screen (AID 1347080;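 active means compounds whose cell count with miR-34 switched on is under 0.7 times the count with it off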). Conditions: A549 miR-34 inducible, Hoechst nuclei count, 48 h.
Assay [2] is described as follows: blockers of cellular phospholipid synthesis – cell-based, LOPAC library, screen 4, primary screen (AID 1347384). Conditions: animal cells, phospholipid biosynthesis inhibition screen; at 10 µM.
Assay [3] in a line: galactose survival enhancers in mitochondrial complex I cybrids – cell-based, galactose medium, ATP luminescence, primary screen (AID 1645843;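 active means z-score of at least 1.8 in each of two replicates, scored against plate mean and spread of sample wells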;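 further: positive z means more ATP and so rescue of galactose-driven cybrid death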). As to conditions: complex I mutant cybrid cells, 72 h, stronger effect = higher value.
Assay [4] relates to Hepatitis C virus NS3 helicase. Briefly: blockers of NS3h binding to ssDNA – biochemical, fluorescence polarization, LOPAC1280 library, primary screen (AID 687035; in the data active means inhibition above about 37%). As to conditions: Purified HCV NS3 helicase, Cy5-dT15 ssDNA binding fluorescence polarization; stronger effect = higher value; concentration not given here. (Fluorescence polarisation rises when a labelled molecule tumbles more slowly, as on binding a larger partner.)

A short description of assay [5]: compounds altering Cy5-DNA-NS3h complex signal – biochemical, LOPAC1280, artefact control for HCV NS3 helicase inhibitor project (AID 687037). Conditions: Cy5-DNA-NS3h complex fluorescence interference counterscreen. A general note: A counterscreen serves to expose hits that act by an unwanted route or on another target.
Assay [6] deals with NAD(+) hydrolase SARM1 (Homo sapiens) (UniProt Q6SZW1). The experiment in a line: blocking NAD cleavage by SARM1 SAM-TIR – cell lysate, NAD-Glo luminescence (AID 1508614;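 active means compound whose remaining NAD level is above about 45 nM, limit read from the data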). As to conditions: SAM-TIR HEK293T lysate NADase, at 1 µM, stronger effect = higher value.
Chain of NAD(+) hydrolase SARM1 (Homo sapiens) (Q6SZW1 whole entry, looked up): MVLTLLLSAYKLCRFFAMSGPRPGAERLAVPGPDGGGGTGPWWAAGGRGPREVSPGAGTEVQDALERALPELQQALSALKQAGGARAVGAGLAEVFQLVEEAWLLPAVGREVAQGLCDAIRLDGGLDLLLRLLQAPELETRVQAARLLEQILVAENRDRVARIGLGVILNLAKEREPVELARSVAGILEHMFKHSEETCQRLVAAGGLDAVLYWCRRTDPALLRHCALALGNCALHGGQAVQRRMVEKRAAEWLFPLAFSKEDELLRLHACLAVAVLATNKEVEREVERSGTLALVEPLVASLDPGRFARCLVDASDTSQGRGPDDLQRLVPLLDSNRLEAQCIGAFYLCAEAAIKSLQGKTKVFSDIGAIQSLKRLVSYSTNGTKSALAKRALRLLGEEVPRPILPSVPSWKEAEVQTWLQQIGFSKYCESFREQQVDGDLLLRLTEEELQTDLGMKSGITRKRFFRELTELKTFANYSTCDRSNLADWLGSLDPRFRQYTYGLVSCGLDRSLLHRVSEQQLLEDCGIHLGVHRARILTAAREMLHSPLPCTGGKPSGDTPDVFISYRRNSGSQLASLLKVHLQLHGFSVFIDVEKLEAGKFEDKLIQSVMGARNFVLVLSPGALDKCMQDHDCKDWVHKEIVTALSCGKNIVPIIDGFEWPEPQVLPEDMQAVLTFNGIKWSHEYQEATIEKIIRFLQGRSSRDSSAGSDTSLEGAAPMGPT
A short description of assay [7]: compounds altering viability of human ES cells (AID 493140).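 Further: cells exposed to compounds for four days before counting.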 As to conditions: human embryonic stem cell survival screen; stronger effect = higher value.
A short description of assay [8]: chitosan synthesis blockers in C. neoformans – flow cytometry, Cibacron Brilliant Red staining (AID 1347148).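 Further: compound exposure lasted three days at 37 degrees C.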 Conditions: Cryptococcus neoformans chitosan, stronger effect = lower value; at 10 µM unless noted. (In flow cytometry, cells or beads pass a laser one at a time.)
A short description of assay [9]: P. berghei load reduction in hepatocytes – cell-based, HepG2, luciferase luminescence, HepG2 viability, primary screen (AID 624349; in the data active means parasite load remaining mostly below about 12%, no sharp cut-off; inactive means mostly above about 10%;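 further: 100% = mean of DMSO negative control wells on the same plate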). Conditions: P. berghei liver stage in HepG2, luciferase luminescence, concentration not given here; parasite load remaining: stronger effect = lower value; viability: measured here: HepG2 viability without parasites.
The nature of assay [10]: compounds altering circadian rhythm period length – cell-based, LOPAC library, luminescence reporter (AID 2774).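 Further: values are relative to mean of DMSO wells on each plate.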 As to conditions: circadian reporter cells, at 7 µM, actives lie on both sides.
In assay [11] the target is Mitogen-activated protein kinase 7 (Homo sapiens) (UniProt Q13164). Briefly: Gal4-ERK5 driven luciferase induction – cell-based, HTS, primary screen (AID 1508626;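 active means luciferase signal above three times the same-plate solvent-only control wells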;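 further: luciferase driven by Gal4-ERK5 fusion binding five Gal4 sites before minimal TATA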). Conditions: HeLa Gal4-ERK5 transactivation, 18 h, at 5 µM, stronger effect = higher value.
Chain of Mitogen-activated protein kinase 7 (Homo sapiens) (Q13164 whole entry, looked up, the tested form may be a part): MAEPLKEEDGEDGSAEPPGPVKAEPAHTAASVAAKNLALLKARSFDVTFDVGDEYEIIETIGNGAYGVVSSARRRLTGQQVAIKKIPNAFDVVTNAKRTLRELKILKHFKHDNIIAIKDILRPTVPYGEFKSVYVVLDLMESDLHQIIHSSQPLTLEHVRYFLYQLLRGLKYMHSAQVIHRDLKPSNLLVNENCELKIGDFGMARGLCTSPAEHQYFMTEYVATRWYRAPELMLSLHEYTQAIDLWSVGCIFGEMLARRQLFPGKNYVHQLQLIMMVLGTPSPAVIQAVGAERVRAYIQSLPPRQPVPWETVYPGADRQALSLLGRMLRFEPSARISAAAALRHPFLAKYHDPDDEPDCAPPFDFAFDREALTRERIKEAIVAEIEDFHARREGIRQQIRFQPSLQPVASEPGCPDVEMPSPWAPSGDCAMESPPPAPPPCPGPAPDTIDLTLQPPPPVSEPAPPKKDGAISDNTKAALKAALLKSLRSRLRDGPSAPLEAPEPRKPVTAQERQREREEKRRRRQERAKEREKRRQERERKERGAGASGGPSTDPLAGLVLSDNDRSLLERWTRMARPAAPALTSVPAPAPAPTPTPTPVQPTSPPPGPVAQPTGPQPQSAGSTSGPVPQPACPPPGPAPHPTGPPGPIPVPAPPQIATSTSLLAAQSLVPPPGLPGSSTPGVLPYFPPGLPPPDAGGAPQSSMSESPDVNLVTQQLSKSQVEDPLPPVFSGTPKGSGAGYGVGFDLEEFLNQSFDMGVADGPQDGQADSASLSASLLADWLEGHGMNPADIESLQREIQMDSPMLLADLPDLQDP
The nature of assay [12]: MELAS cybrid and Rieske KO viability enhancers – cell-based, MELAS cybrids, Rieske KO mouse fibroblasts, CellTiter-Glo, primary screen (AID 1508586;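 active means mean z-score across replicates of 1.96 or higher in either the MELAS or the Rieske mutant cell line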;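 further: z relative to plate mean and SD of compound and empty wells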). As to conditions: low glucose.
Setting [13] is: stronger effect = lower value, cell number ratio, induced over uninduced.
Where [14] appears, read: measured here: relative caspase fold change +Dox/-Dox.
Setting [15] is: measured here: total cells with miR-34 induction, stronger effect = lower value.
The mark [16] stands for this setting: measured here: total cells without miR-34 induction.

Molecules are shown by their SMILES. The source made the active and inactive calls. Unless noted, how the calls were made is not given here.

For the molecule `NS(=O)(=O)c1ccc(-n2nc(C(F)(F)F)cc2-c2ccc(Cl)cc2)cc1`, the fold change in assay [1] (setting [13]) was 1.1 (inactive); in assay [1] (setting [14]), 0.617. Also, the cell count amounted to 7530 in assay [1] (setting [15]) and 6870 in assay [1] (setting [16]). Also, the call in [2] was inactive. Further, the z-score in assay [3] is 2.57 (active).
Regarding `Cc1nc2n(c(=O)c1CCN1CCC(c3noc4cc(F)ccc34)CC1)CCCC2O` (stereo not drawn), the inhibition (commonly the change of the read-out against control, counted positive when it falls) in assay [4] is -4% (inactive). The fluorescence ratio (interference) in assay [5] is 1 (inactive). Moreover, the figures for the fold change in [1] (setting [13]) and in assay [1] (setting [14]) were 1.04 (inactive) and 0.907, respectively. The results for the cell count in [1] (setting [15]) and in assay [1] (setting [16]) were 9980 and 9570, respectively. The molecule was called inactive in assay [2]. The remaining NAD in [6] is 10 nM (inactive). The z-score in assay [3] is -0.155 (inactive).
Turning to `COc1c(C=O)c(O)cc2c1C(=O)c1ccccc1C2=O`, the survival in assay [7] was 93.2 (inactive). Moreover, the fold change is 0.91 (inactive) in assay [1] (setting [13]) and 0.797 in [1] (setting [14]). In addition, the cell count in assay [1] (setting [15]) was 2810; in [1] (setting [16]) it was 3080. In addition, in [8], the fold fluorescence was 5.22 [at 177.1 µM] (inactive).
Take `COc1ccccc1CN[C@@H]1CCCN[C@@H]1c1ccccc1`: the fold change in [1] (setting [13]) is 0.967 (inactive); in assay [1] (setting [14]), 1.32. Besides, the cell count is 9540 in assay [1] (setting [15]) and 9860 in assay [1] (setting [16]). Moreover, in assay [2], the outcome was inactive. Besides, the z-score in [3] is -0.42 (inactive).
With `NC(N)=NCCNS(=O)(=O)c1cccc2cnccc12`, the survival in [7] is 124 (inactive). Also, in assay [9], the parasite load remaining was 46.9% (inactive). Further, the viability (commonly a read-out of living cells in per cent, often relative to untreated cells) in assay [9] was found to be 111%. The results for the fold change in assay [1] (setting [13]) and in assay [1] (setting [14]) were 0.914 (inactive) and 0.868, respectively. In addition, the cell count was 2220 in [1] (setting [15]) and 2430 in assay [1] (setting [16]). In [8], the fold fluorescence was 3.91 [at 170.4 µM] (inactive).
Regarding `CCCCS(=N)(=O)CC[C@H](N)C(=O)O` (stereo partly drawn), in assay [10], the period change was -0.045 h (inactive). Moreover, in assay [4], the inhibition was -2% (inactive). The fluorescence ratio (interference) in assay [5] was 1 (inactive). Also, the fold change was 0.972 (inactive) in assay [1] (setting [13]) and 2.07 in assay [1] (setting [14]). For the same molecule, the cell count in assay [1] (setting [15]) came out at 9810; in assay [1] (setting [16]) it was 10100. The call in [2] was inactive. Besides, the luciferase signal in assay [11] is 48 AU (inactive). Also, the z-score in assay [3] is -0.84 (inactive).
Turning to `Brc1cc2c(cc1[C@H]1Nc3ccccc3[C@H]3C=CC[C@H]31)OCO2`, the fold change in assay [1] (setting [13]) is 1.18 (inactive); in [1] (setting [14]), 1.55. Further, the figures for the cell count in assay [1] (setting [15]) and in assay [1] (setting [16]) were 6800 and 5750, respectively. In [2], the result was inactive. Further, the z-score in assay [3] was -0.59 (inactive).
Regarding `Nc1ccn(C2O[C@H](CO)[C@@H](O)C2(F)F)c(=O)n1` (stereo partly drawn), the values for the fold change in [1] (setting [13]) and in assay [1] (setting [14]) were 1.18 (inactive) and 1.01, respectively. For the same molecule, the cell count in assay [1] (setting [15]) was 1960; in [1] (setting [16]), 1660. For the same molecule, the call in assay [2] was inactive. Besides, the z-score in assay [3] was -1.32 (inactive).
`COCCCCCCCCCCCC(=O)O`: the survival in assay [7] was 81.7 (inactive). Besides, the fold change in [1] (setting [13]) is 0.981 (inactive); in assay [1] (setting [14]), 1.11. The cell count in [1] (setting [15]) was 5900; in assay [1] (setting [16]), 6020. In addition, the fold fluorescence in [8] was 7.84 (inactive).
In the case of `O=c1[nH]cnc2c1CN=N2`, the parasite load remaining in [9] is 22.2% (inactive). The viability in assay [9] was 60.5%. Besides, the fold change in assay [1] (setting [13]) is 0.891 (inactive); in assay [1] (setting [14]), 1.16. Moreover, the figures for the cell count in assay [1] (setting [15]) and in [1] (setting [16]) were 9860 and 11100, respectively. Besides, in assay [2], the outcome was inactive. Further, the z-score in assay [12] (MELAS cybrid survival, CellTiter-Glo 48 h, stronger effect = higher value) was 0.591 (inactive); in assay [12] (Rieske KO mouse fibroblast survival, CellTiter-Glo 72 h), 0.624; in assay [3], 0.315 (inactive).
